The results in this text go back to PubChem BioAssay AID504861 (Broad Institute, 2011).

Out of some 1,200 compounds screened, about 290 (24%) were called active. Another 3% or so got no clear call; they are omitted.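 The calls were made as follows: active = compounds lowering cell viability signal with fitted half-maximal concentration at most ten times their highest tested concentration; inconclusive = flat fit with 30 to 70% signal loss, or poor fit; inactive = the rest.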 Not all results are given here. Potency and affinity values are given separately.

The experiment is described as follows: HEK293T cell viability reduction, dose response, cytotoxicity control for LMP1 NF-kB inhibitor project, CellTiter-Glo luminescence, cherry-picks (AID 504861). As to conditions: CellTiter-Glo ATP luminescence, 48 h; series mostly up to 26 µM; activity change, negative = cytotoxicity: at the top concentration. For orientation: ATP-based viability assays read luminescence as a measure of living cells.
As for `CCn1c2ccccc2c2cc(/C=N/NC(=O)c3ccncc3)ccc21`, the “activity change, negative = cytotoxicity” value is 10.8% (inactive).

`COc1ccc(CCNC(=O)c2nnn(-c3ccc4c(c3)OCCO4)c2N)cc1OC`: the “activity change, negative = cytotoxicity” value is -3.16% (inactive).

As for `CNS(=O)(=O)c1cccc(C(=O)OCC(=O)c2ccc3c(c2)OCCO3)c1`, the “activity change, negative = cytotoxicity” value is 4.41% (inactive).

In the case of `O=C(c1noc2c1CCCC2)N1CCCCC1`, the “activity change, negative = cytotoxicity” value was 2.78% (inactive).

For the compound `CC[C@H]1OC(=O)[C@H](C)[C@@H](O[C@H]2C[C@@](C)(OC)[C@@H](O)[C@H](C)O2)[C@H](C)[C@@H](O[C@@H]2O[C@H](C)C[C@H](N(C)C)[C@H]2O)[C@](C)(O)C[C@@H](C)C(=NOCOCCOC)[C@H](C)[C@@H](O)[C@]1(C)O`, the “activity change, negative = cytotoxicity” value was 1.19% (inactive).

Regarding `COc1cc2c(cc1OC)-c1cc(Nc3ccc4c(c3)OCCO4)nc(=O)n1CC2`, the “activity change, negative = cytotoxicity” value was 35.8% (inactive).

Take `Cc1nc2ncccn2c1-c1csc(Nc2ccccc2)n1`: the “activity change, negative = cytotoxicity” value was 3.33% (inactive).

Consider `CCOC(=O)C1=C(C)NC(C)=C(C(=O)OCC)C1c1cn(-c2ccccc2)nc1-c1ccco1`, for which the “activity change, negative = cytotoxicity” value is 9.17% (inactive).

For `COCCn1c(SCCN2CCOCC2)nc2c1c(=O)[nH]c(=O)n2C`, the “activity change, negative = cytotoxicity” value is -5.1% (inactive).

`Cc1cccc(NC(=O)c2cnc3ccccn3c2=O)c1`: the “activity change, negative = cytotoxicity” value is 11.3% (inactive).

For the compound `CC(C)c1nnc(NC(=O)c2ccc(N3C(=O)CCC3=O)cc2)s1`, the “activity change, negative = cytotoxicity” value is 9.62% (inactive).

On to `COc1ccc(-n2c(SCC(=O)Nc3cc(C)on3)nc3c(c2=O)SCC3)cc1`, for which the “activity change, negative = cytotoxicity” value is 6.53% (inactive).

For the compound `COc1cc(/C=C2/SC(=S)N(Cc3ccccc3)C2=O)ccc1OCC(=O)O`, the “activity change, negative = cytotoxicity” value is 1.52% (inactive).

Regarding `COc1ccc(/C=N/N=C/c2ccc(OC)c(OC)c2)cc1OC`, the “activity change, negative = cytotoxicity” value was 13.3% (inactive).

With `CCOCCCn1c(=S)[nH]c2ncccc2c1=O`, the “activity change, negative = cytotoxicity” value is 21.6% (inactive).

For the compound `O=c1c2c(nc3c(-c4ccc(Cl)cc4)c[nH]n13)CCCC2`, the “activity change, negative = cytotoxicity” value is -9.92% (inactive).

Take `CC(=NNC(=S)N1CCCCCC1)c1cccc2cccnc12`: the “activity change, negative = cytotoxicity” value is -5.32% (inactive).

Consider `CC1=C(CC(=O)O)c2cc(F)ccc2C1=Cc1ccc(S(C)(=O)=O)cc1`, for which the “activity change, negative = cytotoxicity” value was 0.041% (inactive).

For `COc1ccc(OC)c(CCNC(=O)CCn2nc(C)c3c(C)n(-c4ccccc4)nc3c2=O)c1`, the “activity change, negative = cytotoxicity” value is 3.9% (inactive).

As for `COCCn1c(C)cc(C(=O)COC(=O)C23CC4CC(CC(O)(C4)C2)C3)c1C`, the “activity change, negative = cytotoxicity” value is 3.31% (inactive).

Take `CC1CCc2nc(N)c(C#N)c(-c3cccnc3)c2C1` (configuration not stated): the “activity change, negative = cytotoxicity” value was -2.74% (inactive).

As for `N#CCN(N=Nc1ccccc1)c1ccccc1`, the “activity change, negative = cytotoxicity” value was -6.12% (inactive).

For the compound `CC(NC(=O)CCOc1ccccc1)c1ccccc1` (configuration not stated), the “activity change, negative = cytotoxicity” value is 1.19% (inactive).

Turning to `C[C@@H](OC(=O)c1[nH]cnc1C(=O)N1CCc2ccccc2C1)c1ccccc1`, the “activity change, negative = cytotoxicity” value is -0.366% (inactive).

Turning to `COc1cccc(-c2nnc(NC(=O)c3ccc(S(=O)(=O)N(CC(C)C)CC(C)C)cc3)o2)c1`, the “activity change, negative = cytotoxicity” value was 1.48% (inactive).

As for `CCn1c2ccccc2c2cc(/C=N/n3cnnc3)ccc21`, the “activity change, negative = cytotoxicity” value is -7.83% (inactive).

In the case of `C=CC[N+](C)(C)C/C(Cl)=C(\Cl)c1ccccc1`, the “activity change, negative = cytotoxicity” value is 7.76% (inactive).

Turning to `O=[N+]([O-])c1ccc(Cl)c(S(=O)(=O)NCC2CCCO2)c1` (configuration not stated), the “activity change, negative = cytotoxicity” value is 6.06% (inactive).

Consider `c1ccc2c(-c3ccncc3)c[nH]c2c1`, for which the “activity change, negative = cytotoxicity” value was -0.974% (inactive).

As to `COc1cc(/C=N/NC(=O)c2cc(C34CC5CC(CC(C5)C3)C4)[nH]n2)ccc1O`, the “activity change, negative = cytotoxicity” value was 3.92% (inactive).

Turning to `Cc1ccccc1CC(=O)NCc1cccnc1`, the “activity change, negative = cytotoxicity” value is -5.15% (inactive).

In the case of `Oc1ccccc1C=NN=Cc1c(O)ccc2ccccc12`, the “activity change, negative = cytotoxicity” value was 3.24% (inactive).

Regarding `CCn1c2ccccc2c2cc(/C=N/NC(=O)c3cc(O)cc(O)c3)ccc21`, the “activity change, negative = cytotoxicity” value is -8.8% (inactive).

As for `c1nc(NCc2ccc3c(c2)OCO3)c2cc(-c3ccoc3)ccc2n1`, the “activity change, negative = cytotoxicity” value was -11.3% (inactive).

As for `Oc1c(N=NC(=S)Nc2ccccc2F)c2ccccc2n1Cc1ccccc1F`, the “activity change, negative = cytotoxicity” value is 12% (inactive).

On to `CCS(=O)(=O)c1nnnn1-c1ccccc1S(C)(=O)=O`, for which the “activity change, negative = cytotoxicity” value was -0.286% (inactive).

As for `O=C1c2ccccc2C(=O)c2cc(N3CCCCC3)ccc21`, the “activity change, negative = cytotoxicity” value is -5.57% (inactive).

For the compound `O=C(NC(c1ccc(Cl)cc1)c1cc(Cl)c2cccnc2c1O)c1cccnc1` (configuration not stated), the “activity change, negative = cytotoxicity” value is 15.2% (inactive).

Consider `CC(C)c1cc(NC(=O)c2ccccc2)cc(C(C)C)c1O`, for which the “activity change, negative = cytotoxicity” value was 3.11% (inactive).

With `Nc1cc2ccncc2c2ccccc12`, the “activity change, negative = cytotoxicity” value was -17.4% (inactive).

`CC1=C(C)C(OCCCl)N(c2cc(O)c(Cl)cc2F)C1=O` (configuration not stated): the “activity change, negative = cytotoxicity” value is 11.4% (inactive).

As to `Cc1ccc(N2CCCCn3c2nc2c3c(=O)n(CC(=O)O)c(=O)n2C)cc1`, the “activity change, negative = cytotoxicity” value was 5.91% (inactive).

`Nc1ncnc(N2CCc3ccccc32)c1[N+](=O)[O-]`: the “activity change, negative = cytotoxicity” value is 5.71% (inactive).

In the case of `COc1ccc(-c2cc3c(=O)n(CC(=O)NCCCN4CCN(Cc5ccccc5)CC4)ncn3n2)cc1`, the “activity change, negative = cytotoxicity” value is -1.47% (inactive).

On to `Cc1ccccc1C(=O)N1CCN(c2ccc(NC(=O)c3cccs3)cc2)CC1`, for which the “activity change, negative = cytotoxicity” value is 12.1% (inactive).

For the compound `COc1nc(Nc2nc3ccccc3c(=O)[nH]2)nc2ccc(C)cc12`, the “activity change, negative = cytotoxicity” value is 6.13% (inactive).

As for `COc1ccc2cc3c(N)nn(C(=O)c4ccccc4[N+](=O)[O-])c3nc2c1`, the “activity change, negative = cytotoxicity” value was -10.9% (inactive).

In the case of `O=C(O)c1c2c(nc3ccccc13)/C(=C/c1ccc(O)cc1)CC2`, the “activity change, negative = cytotoxicity” value is 11.7% (inactive).

For `Cc1nn(CCCC(=O)Nc2cccnc2Cl)c(C)c1[N+](=O)[O-]`, the “activity change, negative = cytotoxicity” value is 1.66% (inactive).

With `COCCN1Cc2cccc(C(=O)N3CCN(c4cc(C)ccc4C)CC3)c2C1=O`, the “activity change, negative = cytotoxicity” value is -7.98% (inactive).

`CCOC(=O)[C@H]1[C@H]2COc3ccc(OC)cc3[C@@H]2N2C(=O)CN(C)C(=O)[C@@]12C`: the “activity change, negative = cytotoxicity” value is 0.991% (inactive).

As for `CCn1nc(C(=O)Nc2nc(-c3ccccn3)cs2)c2ccccc2c1=O`, the “activity change, negative = cytotoxicity” value is 5.64% (inactive).
